Experimental data from PubChem BioAssay AID1920062 (Sanford-Burnham Center for Chemical Genomics, 2024).
In all, about 370,000 compounds went through this assay and about 400 (0.11%) were called active.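 The calls were made as follows: active = activation at 10 µM reaching about 35% in either raw or pattern-adjusted values (limit read from the data); inactive = the rest.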 Many of the other results were omitted from the sample, so actives are more common in it than they were.

Molecular target: Atrial natriuretic peptide receptor 2 (Homo sapiens) (UniProt P20594)
Sequence (P20594 whole entry, looked up): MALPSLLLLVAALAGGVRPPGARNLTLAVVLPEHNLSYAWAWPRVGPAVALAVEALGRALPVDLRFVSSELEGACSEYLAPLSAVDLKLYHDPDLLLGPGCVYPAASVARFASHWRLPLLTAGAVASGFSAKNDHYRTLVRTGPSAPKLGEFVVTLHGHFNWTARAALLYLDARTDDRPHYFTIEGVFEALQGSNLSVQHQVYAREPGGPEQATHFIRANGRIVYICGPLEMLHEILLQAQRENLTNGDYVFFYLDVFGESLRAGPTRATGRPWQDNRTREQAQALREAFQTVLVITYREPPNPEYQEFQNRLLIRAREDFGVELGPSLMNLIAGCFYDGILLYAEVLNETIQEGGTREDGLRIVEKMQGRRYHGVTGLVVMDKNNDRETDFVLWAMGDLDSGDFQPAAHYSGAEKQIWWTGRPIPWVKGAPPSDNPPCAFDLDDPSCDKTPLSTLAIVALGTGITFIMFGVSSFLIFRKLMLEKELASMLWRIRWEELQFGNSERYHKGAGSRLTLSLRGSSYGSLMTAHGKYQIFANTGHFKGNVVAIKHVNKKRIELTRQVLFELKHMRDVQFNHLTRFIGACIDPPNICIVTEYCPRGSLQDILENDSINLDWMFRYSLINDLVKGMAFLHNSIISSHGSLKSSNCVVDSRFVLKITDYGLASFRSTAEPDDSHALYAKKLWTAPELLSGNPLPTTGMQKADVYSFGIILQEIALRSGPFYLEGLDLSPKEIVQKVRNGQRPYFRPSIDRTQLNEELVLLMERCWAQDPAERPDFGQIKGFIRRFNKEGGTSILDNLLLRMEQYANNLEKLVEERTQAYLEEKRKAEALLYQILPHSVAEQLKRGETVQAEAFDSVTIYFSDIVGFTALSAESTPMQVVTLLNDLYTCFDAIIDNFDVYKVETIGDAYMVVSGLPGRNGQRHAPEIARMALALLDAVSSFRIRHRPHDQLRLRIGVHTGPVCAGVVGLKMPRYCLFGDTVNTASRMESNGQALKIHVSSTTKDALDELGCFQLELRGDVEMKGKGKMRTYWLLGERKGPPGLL
Experiment: GC-B stimulated cGMP production enhancers – HEK293 GC-B cells, cGMP TR-FRET, EC30 CNP, primary screen (AID 1920062)
Conditions: at 10 µM, stronger effect = higher value, 0% at EC30 CNP, 100% saturating CNP

Row | SMILES | activation
1 | COc1ccc(S(=O)(=O)N2CCOCC2)cc1NC(=O)CSc1nnc(NC2CC2)s1 | 56.9% (active)
2 | CCN(C(=O)COC(=O)c1ccc(COc2ccc3c(C)cc(=O)oc3c2)cc1)C1CCS(=O)(=O)C1 (centres undefined) | -1.49% (inactive)
3 | CCOC(=O)c1ccccc1NC(=O)COC(=O)C(Cc1c[nH]c2ccccc12)NC(C)=O (centres undefined) | -17.1% (inactive)
4 | Cc1cc(C)n(-c2nc(O)cc(=O)[nH]2)n1 | 6.13% (inactive)
5 | CCOCCCNC(=O)C(NC(=O)c1ccc(=O)[nH]c1)c1ccc(Cl)cc1 (centres undefined) | -0.69% (inactive)
6 | COc1cc(/C=C2/C(=O)ON=C2C)ccc1OCc1cccc(F)c1 | 38.1% (active)
7 | CCN(CC(=O)NCc1cccs1)S(=O)(=O)c1ccc(NC(C)=O)cc1 | 5.26% (inactive)
8 | CCCCCN(C(=O)NC(=O)Nc1ccccc1OC)S(C)(=O)=O | 0.44% (inactive)
9 | COC(=O)c1cc(S(=O)(=O)N2CCN(C(=O)C3CCCO3)CC2)cn1C (centres undefined) | -2.49% (inactive)
10 | CC1CCCCC12NC(=O)N(CC(=O)Nc1ccc(S(=O)(=O)Nc3ncccn3)cc1)C2=O (centres undefined) | 1.08% (inactive)
11 | CC(=O)Nc1ccc(S(=O)(=O)NC2(C(F)(F)F)C(=O)Nc3c2c(=O)[nH]c(=O)n3Cc2ccccc2)cc1 (centres undefined) | -0.18% (inactive)
12 | CCCN=C1NC(=O)C(CC(=O)NCCc2ccc(OC)c(OC)c2)S1 (centres undefined) | -2.43% (inactive)
13 | Cc1nnc(NC(=O)CSc2nc(C3CCCCC3)nc3ccccc23)s1 | 3.79% (inactive)
14 | COc1cc(CNc2ncn[nH]2)ccc1OCc1ccccc1C | -2.6% (inactive)
15 | Nc1nnc(SCC(=O)NCC(=O)Nc2ccc(F)c(F)c2F)s1 | -0.75% (inactive)
16 | COc1cccc(CC(=O)N2CCN(C(=O)C(=O)c3cccc(C(F)(F)F)c3)CC2)c1 | 0.51% (inactive)
17 | CCOc1ccc(-n2cnc3c(=O)[nH]c(N)nc32)cc1 | 20.7% (inactive)
18 | Cc1ccc(C(=O)N2CCCC(c3ccccc3)=N2)cc1 | 2.95% (inactive)
19 | CC(=O)Nc1ccc(/C(C)=N/NC(=O)CN(c2ccccc2Br)S(C)(=O)=O)cc1 | 1.02% (inactive)
20 | Cc1cccc(N(C(=O)Cc2cccs2)C(C(=O)NCc2ccco2)c2ccncc2)c1 (centres undefined) | -16% (inactive)
21 | CCN(CC)C(=O)C(=O)c1cn(CC(=O)NCc2ccc3c(c2)OCO3)c2ccccc12 | -1.28% (inactive)
22 | CC(C)[C@H](NC(=O)c1ccc(F)cc1)C(=O)OCC(=O)NC(=O)c1cccn1C | -6.93% (inactive)
23 | O=C1CC(=O)Nc2cc(S(=O)(=O)N3CCN(c4cccc(C(F)(F)F)c4)CC3)ccc2N1 | 1.05% (inactive)

Row | SMILES | activation
24 | CCNC(=O)C1(C)CCN(C(=O)c2ccccc2)C1 (centres undefined) | 1.62% (inactive)
25 | CCn1c(SCC(=O)NNC(=O)c2ccc(OC)cc2)nnc1C(C)C | 1.41% (inactive)
26 | CCCCn1c(N)c(N(CC(C)C)C(=O)c2cccc(S(=O)(=O)N3CCN(C(C)=O)CC3)c2)c(=O)[nH]c1=O | 4.82% (inactive)
27 | C/C=C/c1ccc(OCCOc2ccc(C=O)cc2OC)c(OC)c1 | -3.69% (inactive)
28 | COc1ccnc2c1c(=O)n(Cc1cccc(F)c1)c(=O)n2C | 9.01% (inactive)
29 | CN(C(=O)CC(NC(=O)c1ccccc1)(c1ccccc1)c1ccccc1)c1ccccc1 | -19.3% (inactive)
30 | O=C(CCCCCCCC(=O)N1CCCCC1)N1CCCCC1 | 2.66% (inactive)
31 | CCn1c(CNC(=O)c2ccccc2)nnc1SCC(=O)N1CCN(c2ccccc2)CC1 | 1.17% (inactive)
32 | CCOC(=O)C1CCN(C(=O)Cc2c(C(=O)O)[nH]c3ccccc23)CC1 | -0.71% (inactive)
33 | CC1=NN(/C(=N\c2nnc(C)s2)Nc2ccccc2)[C@H](c2ccc(C)cc2)S1 | -13.9% (inactive)
34 | N#CC1(NC(=O)COc2ccc3oc4ccccc4c3c2)CCCCC1 | -3.84% (inactive)
35 | COc1cc(C2C(N3C(=O)c4ccccc4C3=O)C(=O)N2c2ccc(C)c(C)c2)cc(OC)c1OC (centres undefined) | 3.45% (inactive)
36 | CC1=C(C(N)=O)C(c2ccc(F)cc2)n2nc(CCCO)nc2N1 (centres undefined) | 12.2% (inactive)
37 | C=CCC1(CC=C)CCCN1C(=O)c1cc(COc2ccc(-n3cncn3)cc2)on1 | -1.1% (inactive)
38 | CCOc1c(Br)cc(/C=C2\C(=O)N(CCC#N)N=C2C)cc1OC | 51.6% (active)
39 | CC(=O)c1cccc(NC(=O)CN2C(=O)c3cccnc3Oc3ccc(Cl)cc32)c1 | -2.67% (inactive)
40 | COc1cccc(CNCCc2c[nH]c3ccccc23)c1OCc1ccccc1F | -11.1% (inactive)
41 | Cc1nc(C(F)(F)F)ccc1C(=O)N1CCC1(C)C(=O)NS(=O)(=O)c1ccc(F)cc1F (centres undefined) | 1.28% (inactive)
42 | C[C@H]1NS(=O)(=O)c2cc(Cl)ccc2O[C@@H]1c1ccccc1 | 1.13% (inactive)
43 | Nn1c(SCC(=O)Nc2ccc(S(N)(=O)=O)cc2)nnc1-c1n[nH]c2c1CCC2 | -3.98% (inactive)
44 | CC1CN/C(=C\C(=O)c2ccc(Br)cc2)C(=O)N1 (centres undefined) | -4.27% (inactive)
45 | COC(=O)c1ccc2nc(-c3ccc(C)cc3)c(Cc3ccc(OC)cc3C)n2c1 | 17.2% (inactive)
46 | CC1(C)O[C@@H]2[C@H](O1)[C@@H](COS(=O)(=O)O)O[C@H]2n1cnc2c(=O)[nH]cnc21 | 9.84% (inactive)

Row | SMILES | activation
47 | CC1(C)OC(=O)C2=C(C[C@@H](C3CC3)O[C@H]2CCc2cccc(Cl)c2)O1 | 3.35% (inactive)
48 | CC(=O)Nc1cc(-c2cccc(CO)c2)cn2c(-c3cccc(C(F)(F)F)c3)cnc12 | 36.8% (active)
49 | CS(=O)(=O)N(CC(=O)Nc1ccc(F)cc1)C1CCCCC1 | 0.74% (inactive)
50 | Nc1nc(SC23CC4CC(CC(C4)C2)C3)ns1 | -0.97% (inactive)
51 | CC(C)n1c(-c2ccncc2)n[nH]c1=S | 5.74% (inactive)
52 | COc1ccc(OC)c(-n2nnnc2SCC(=O)Nc2cc(C)ccc2OC)c1 | -3.61% (inactive)
53 | O=S(=O)(Cc1nnnn1-c1ccccc1)c1ccccc1 | 3.43% (inactive)
54 | NC(=O)NC(=O)C(OC(=O)CCNS(=O)(=O)c1ccccc1)c1ccccc1 (centres undefined) | 0.79% (inactive)
55 | O=C(Nc1ccccc1Cl)NC1(C(=O)N2CCOCC2)CCCCC1 | 0.64% (inactive)
56 | O=C(/C=C/[C@H]1O[C@@H](n2cnc3c(NC(=O)c4ccccc4)ncnc32)[C@H](O)[C@@H]1O)NCc1ccccc1 | -3.16% (inactive)
57 | O=C(NCc1ccc2c(c1)OCO2)c1sccc1Br | 8.92% (inactive)
58 | CC(C)(C)c1ccc(CSc2nnc(-c3cccs3)o2)cc1 | 3.23% (inactive)
59 | CC(=O)Nc1cc(-c2ccccc2F)cn2c(-c3cccc(C(F)(F)F)c3)cnc12 | 3.33% (inactive)
60 | COc1ccc(S(=O)(=O)N2CCOCC2)cc1NC(=O)CSc1cc(C)ccc1C | -3.41% (inactive)
61 | c1ccc(CSc2ncnc3c2sc2nc(N4CCOCC4)c4c(c23)CCCC4)cc1 | -0.49% (inactive)
62 | CCCc1nn(C)c2c(=O)[nH]c(-c3cc(S(N)(=O)=O)ccc3OCC)nc12 | 55% (active)
63 | CC(=O)c1cccc(-n2nnnc2SCC(=O)NNC(=O)C2CCCCC2)c1 | 1.65% (inactive)
64 | C=CCN(CC=C)C(=O)COC(=O)c1n[nH]c2ccccc12 | -3.45% (inactive)
65 | CC(=O)C[C@H](O)CC(=O)[C@@H]1OC(=O)[C@@H](C)C/C=C\Cc2ccccc21 | 5.5% (inactive)
66 | CCC/C(C)=N\Nc1nc2c(c(=O)n(C)c(=O)n2C)n1C | -1.79% (inactive)
67 | CCCCNC(=O)c1nc(C2CCN(S(=O)(=O)c3ccc(F)c(F)c3)CC2)oc1-c1cccc(C(F)(F)F)c1 | 1.59% (inactive)
68 | Cc1cc(Cl)ccc1OCc1nc(-c2ccncc2)no1 | -5.32% (inactive)
69 | Cc1nc(CNc2ncnc3ccc(-c4ccc5c(c4)OCO5)cc23)cs1 | 3.38% (inactive)

Row | SMILES | activation
70 | Cn1c(=O)c2c(nc(N/N=C/c3cccs3)n2Cc2ccc(Br)cc2)n(C)c1=O | 23.1% (inactive)
71 | CCc1nn(CCCC(=O)NC(C)c2ccccc2)c(=O)c2cc3occc3n12 (centres undefined) | -9.68% (inactive)
72 | COC(=O)c1ccc2ccccc2c1OC1OC(CO)C(O)C(O)C1NC(C)=O (centres undefined) | 1.14% (inactive)
73 | COc1cc(/C=C2/C(=O)ON=C2C)ccc1OCc1ccccc1F | 37.2% (active)
74 | Cc1c2cnn(CC(=O)NCc3ccccn3)c(=O)c2c(C)n1Cc1ccc(Cl)cc1 | 0.59% (inactive)
75 | COC(=O)Cc1c(-c2[nH]c3ccccc3c2CC(=O)OC)[nH]c2ccccc12 | 36.5% (active)
76 | CC[C@]1(C(=O)OC)[C@H]2C(=O)N(C)C(=O)[C@H]2[C@H]2CN(C)C(=NCc3ccccc3)N21 | -1.82% (inactive)
77 | CCc1nc2c(OCc3ccccc3)cccn2c1N(C)C(=O)c1ccco1 | 3.48% (inactive)
78 | COc1cccc2cc(C(C)N(CCCN3CCOCC3)C(=O)Nc3ccc(Cl)cc3)oc12 (centres undefined) | 2.29% (inactive)
79 | CCCc1nc2ccccc2c(C(=O)OCc2nnc(-c3cc(OC)c(OC)c(OC)c3)o2)c1CC | 27.3% (inactive)
80 | O=C(NCc1cc(C(F)(F)F)cc(C(F)(F)F)c1)C1CC(c2cccc(F)c2)=NO1 (centres undefined) | 4.68% (inactive)
81 | O=C(NC(=S)Nc1cccc(-c2ccc(CO)o2)c1)c1cccs1 | 3.14% (inactive)
82 | CN(C)c1nc2n(c(=O)n1)CCO2 | 4.05% (inactive)
83 | CCN(Cc1ccccc1)C(=O)CCS(=O)(=O)c1ccc2c(c1)oc(=O)n2C | 4.57% (inactive)
84 | CCn1c(=O)c([N+](=O)[O-])c(NCc2ccc3c(c2)OCO3)c2ccccc21 | 38.9% (active)
85 | O=C(COc1cccnc1[N+](=O)[O-])Nc1ccc(Cl)cc1F | -6.77% (inactive)
86 | Cn1c(=O)c2c(SCC(=O)NCC3CCCO3)nc(CC(C)(C)C)nc2n(C)c1=O (centres undefined) | 4.44% (inactive)
87 | Cc1ccc(C(=O)N2CCCC2)c(F)c1F | 0.58% (inactive)
88 | O=c1c2ccccc2c(-c2ccc(Br)cc2)nn1Cc1ccccc1 | 0.94% (inactive)
89 | Nc1ncnc(Nc2cccc(Cl)c2Cl)n1 | 1.89% (inactive)
